GLD-1 RNA inh: GLD-1/TGE RNA complex disruptors, primary screen, biochemical, fluorescence polarization | Female germline-specific tumor suppressor gld-1 (Caenorhabditis elegans), Q17339 | purified GLD-1 + fluorescein TGE RNA | inhibition, % at 5.96 µM | hit rate 0.44% among 320,000 | AID 2280, 2010;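 active = percent inhibition above a per-plate cutoff, the plate mean of test compounds plus 3 SD, cut at about 30% in these data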
MCL1-BIM inh: inhibitors of MCL1 binding to BIM-BH3, primary screen, biochemical, fluorescence polarization; Induced myeloid leukemia cell differentiation protein Mcl-1 (Homo sapiens), Q07820; GST-MCL1 / FITC-Bim-BH3 fluorescence polarization; inhibition, % at 10.9 µM; hit rate 0.68% among 320,000;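 active = inhibition above the mean inhibition of all tested compounds plus 3 SD, set per campaign, cut at about 40% in these data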;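 also: higher means more loss of mP so more displacement of Bim peptide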
eLon inh: inhibitors of E. coli Lon protease, primary screen, biochemical, fluorescence polarization. purified E. coli Lon protease. inhibition, % at 7.94 µM. hit rate 0.42% among 360,000; in the data active = inhibition above about 13%, passing the limit was not always enough
MEX-5 binding: MEX-5 zinc finger RNA-binding disruptors – biochemical, C. elegans, fluorescence polarization, MLPCN library, primary screen. activity score (negative = inhibition of binding), % at 10 µM. hit rate 0.38% among 300,000. Zinc finger protein mex-5 (Caenorhabditis elegans), Q9XUB2. MEX-5/FITC-TCR2 RNA binding; hits give low values;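 active = inhibition past about -25% in most replicates, and total fluorescence under double the plate's negative control median, limit read from the data; inconclusive = replicates evenly split on the limit, or fluorescence at least double controls; inactive = too little inhibition in most replicates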
Target sequence (Q9XUB2 whole entry, looked up): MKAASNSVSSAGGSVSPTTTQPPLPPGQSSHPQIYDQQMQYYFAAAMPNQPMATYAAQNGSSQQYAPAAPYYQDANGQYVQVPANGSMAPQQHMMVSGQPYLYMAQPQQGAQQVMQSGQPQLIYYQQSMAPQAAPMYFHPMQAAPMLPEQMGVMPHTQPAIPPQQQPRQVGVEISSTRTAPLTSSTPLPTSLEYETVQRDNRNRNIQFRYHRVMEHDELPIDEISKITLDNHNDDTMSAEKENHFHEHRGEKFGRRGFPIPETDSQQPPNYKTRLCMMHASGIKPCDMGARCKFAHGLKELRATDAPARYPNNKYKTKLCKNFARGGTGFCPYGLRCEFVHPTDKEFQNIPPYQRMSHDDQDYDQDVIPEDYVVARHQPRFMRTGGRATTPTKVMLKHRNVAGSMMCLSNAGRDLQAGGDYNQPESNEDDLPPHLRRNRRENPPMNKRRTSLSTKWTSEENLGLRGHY
Bcl-xL primary: inhibitors of human Bcl-xL, primary screen, biochemical, fluorescence polarization, HTS; hit rate 0.7% among 320,000; GST-Bcl-xL / FITC-Bim BH3 peptide fluorescence polarization; inhibition, % at 10.9 µM;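 active = inhibition above the mean of all tested compounds plus 3 SD, cutoff set per campaign, cut at about 30% in these data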;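 also: inhibitors lower millipolarization by displacing the labeled peptide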
Of the large screens only hits and unclear results are named; the others gave an inactive call. Most compounds without a hit are left out; they make up all but 1.4% or so of the library.

CN1/C(=C\C=C2/SC(=S)NC2=O)C(C)(C)c2ccccc21	Bcl-xL primary 37
O=C(NCc1ccc(OC(F)(F)F)cc1)c1cccc2c1C(=O)c1ccc(N3CCC(Cc4ccccc4)CC3)cc1S2(=O)=O	GLD-1 RNA inh 121.5 (no result: MCL1-BIM inh, MEX-5 binding, Bcl-xL primary)
C[n+]1cccc(C2C(C#N)=C(N)Oc3c2ccc2ccccc32)c1 (stereo unspecified)	Bcl-xL primary 39
COc1ccc(-c2ccc(C(=O)NCC3CCOCC3)c3occc23)c(C)c1	none (no result: GLD-1 RNA inh, MCL1-BIM inh, MEX-5 binding, Bcl-xL primary)
CC(C)CN(C(=O)CCCSc1nc2ccccc2[nH]1)c1c(N)n(Cc2ccccc2)c(=O)[nH]c1=O	none
O=C(c1ccco1)[C@@H]1[C@@H]2C(=O)N(c3ccc(F)cc3)C(=O)[C@@H]2C2c3ccccc3C=CN21 (stereo partly specified)	GLD-1 RNA inh 69, MCL1-BIM inh 82, Bcl-xL primary 78 (no result: eLon inh)
COC(=O)CCC(=O)OC1(C)C(=O)C=C2C=C(C3CC3)N(Cc3ccc(OC)cc3)C=C2C1=O (stereo unspecified)	Bcl-xL primary 37
O=C(O)CCC1c2cc3c4cc2OC2Oc5cc6c(cc51)C(CCC(=O)O)c1cc5c7cc1OC(O6)c1cc6cc(c1)Oc1cc(cc(C(=O)O)c1)Oc1cc8cc(c1)C(Oc1cc(c(cc1C5CCC(=O)O)C3CCC(=O)O)OC(O4)c1cc(cc(c1)Oc1cc(cc(C(=O)O)c1)O8)Oc1cc(cc(C(=O)O)c1)Oc1cc(cc2c1)Oc1cc(cc(C(=O)O)c1)O6)O7 (stereo unspecified)	GLD-1 RNA inh 97, MCL1-BIM inh 42, MEX-5 binding -100 (no result: eLon inh)
CCc1ccc(S(=O)(=O)Nc2cc(SCC(=O)O)c(O)c3ccccc23)cc1	MEX-5 binding -52
CC(=O)c1c(C)oc2ccc(NS(=O)(=O)c3ccc(C)cc3)cc12	none
COc1ccc(NC(=O)CN2CCC(NC(=O)C3CCCCC3)CC2)c([N+](=O)[O-])c1	MEX-5 binding -92
COc1ccc(OCCCn2cc(/C=C3/C(=N)N4C=C(C)SC4=NC3=O)c3ccccc32)cc1	none
N=c1c(C(=O)NCCN2CCOCC2)cc2c(=O)n3ccccc3nc2n1CCc1ccccc1	MEX-5 binding -28
Cc1cc(C(=O)OCC(=O)Nc2c(Cl)cccc2C(F)(F)F)c(C)o1	Bcl-xL primary 46
Cc1cccc[n+]1C1C(c2ccc([N+](=O)[O-])cc2)C(C#N)=C(C(=C=[N-])C#N)NC1(O)C1CC1 (stereo unspecified)	Bcl-xL primary 31
COc1ccc2c(Cl)c(C(=O)N/N=C/c3ccc4c(c3)OCO4)sc2c1	none
CSc1nc(O)c(N=Nc2ccc(F)cc2F)c(=O)[nH]1	MCL1-BIM inh 42.3, Bcl-xL primary 37.1
N=c1c(C(=O)NCC2CCCO2)cc2c(=O)n3ccccc3nc2n1Cc1cccnc1 (stereo unspecified)	MEX-5 binding -44, Bcl-xL primary 37
O=C(NCc1ccccc1)c1cc(C2COCCN2C(=O)c2ccc3c(c2)CCO3)on1 (stereo unspecified)	none (no result: GLD-1 RNA inh, MCL1-BIM inh, MEX-5 binding, Bcl-xL primary)
CC(=O)NC(c1ccccc1)c1nc(/C=C/c2ccccc2)cs1 (stereo unspecified)	none (no result: GLD-1 RNA inh, MCL1-BIM inh, MEX-5 binding, Bcl-xL primary)
CCOc1ccc(C2C=C(c3ccc(C)cc3)Nc3ncnn32)cc1 (stereo unspecified)	MCL1-BIM inh 41, Bcl-xL primary 47 (no result: eLon inh)
CCN(CC)CCCNc1cc(C)c(C#N)c2nc3ccccc3n12	none (no result: GLD-1 RNA inh, MCL1-BIM inh, MEX-5 binding, Bcl-xL primary)
Cc1ccc(-c2ccc(=O)n(CCC(=O)NCCN3CCCCC3C)n2)cc1 (stereo unspecified)	none
Cc1ccc(C)c(N(CC(=O)NCc2ccco2)C(=O)CNS(=O)(=O)c2ccccc2)c1	none
Cc1cc2c(n1-c1ccc(C(=O)O)cc1)CCCCC2	MEX-5 binding -62 (no result: GLD-1 RNA inh, MCL1-BIM inh, eLon inh, Bcl-xL primary)
O=C1Cc2cccc(=O)c(O)c2C(=O)O1	none (no result: GLD-1 RNA inh, MCL1-BIM inh, MEX-5 binding, Bcl-xL primary)
Cc1ccc(-c2ccc(=O)n(CC(=O)NCCN3CCCCC3C)n2)cc1 (stereo unspecified)	MCL1-BIM inh 40.9, Bcl-xL primary 34.3
Cn1cccc1CC(=O)N/N=C\c1c2ccccc2cc2ccccc12	MCL1-BIM inh 51, Bcl-xL primary 33
CCC(=O)N1CCC(C)(C(=O)Nc2nccc3ccccc23)C1 (stereo unspecified)	none (no result: GLD-1 RNA inh, MCL1-BIM inh, MEX-5 binding, Bcl-xL primary)
O=C(Nc1ccccn1)C1CCN(C(=O)c2ccc(Cl)cc2)CC1	none (no result: GLD-1 RNA inh, MCL1-BIM inh, MEX-5 binding, Bcl-xL primary)
C=CCn1c(=O)/c(=C\c2ccccn2)s/c1=C(/C#N)C(=O)NCC1CCCO1 (stereo unspecified)	MEX-5 binding -28
C=C1C(=O)c2sccc2C(c2ccc(OC)c(OC)c2)C1COC(C)=O (stereo unspecified)	none (no result: GLD-1 RNA inh, MCL1-BIM inh, MEX-5 binding, Bcl-xL primary)
CC(=O)C(=Nc1ccccc1Cl)NNc1ccc(Cl)cc1	Bcl-xL primary 30.6
COC(=O)CCC(=O)OC1(C)C(=O)C2=CN(CC(C)C)C(c3ccc(OC)cc3)=CC2=C(Br)C1=O (stereo unspecified)	MCL1-BIM inh 46, Bcl-xL primary 43 (no result: eLon inh)
CC(=O)Oc1ccc(N2C(=O)c3cccc4c([N+](=O)[O-])ccc(c34)C2=O)cc1	none
COc1cc(NC(=O)C2(C)CCN2C(=O)C(C)C)cc(OC)c1OC (stereo unspecified)	none (no result: GLD-1 RNA inh, MCL1-BIM inh, MEX-5 binding, Bcl-xL primary)

From PubChem BioAssay
